The panel holds about 83,000 compounds, 20% with a hit somewhere; the sample as a whole holds those more often.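 Each cell line was grown in a 96-well plate and treated with one concentration of compound for 48 hours. Values below 10 were considered active.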 Active and inactive are the calls of the source.
Tested on: MDA-MB-468 breast
Test: NCI-60 one-dose screen, 48 h (100 = growth as untreated, 0 = no growth, -100 = all killed)
Settings: 10 µM unless noted

Row | SMILES | growth
1 | CCCCCCCCCCSC(=N)N | -83.1% (active)
2 | COc1cc(C=C2C(=O)NC(=S)NC2=O)cc(CN2CCCC2)c1O | 110% (inactive)
3 | CCOC(=O)NC(/C=C/c1ccccc1)NC(=O)OCC | 99.7% (inactive)
4 | O=Nc1ccc(Nc2ccccc2)cc1 | -8.9% (active)
5 | CN(Cc1cnc2nc(N)nc(N)c2n1)c1ccc(C(=O)N[C@@H](CCc2nn[nH]n2)c2nn[nH]n2)cc1 | 52.8% (inactive)
6 | Cc1ccc2c(c1)Oc1nc(N)c(C#N)c(N)c1C2Sc1ccc(F)cc1 (stereo not given) | -72.6% (active)
7 | CC1Cc2ccc(OCCN(C)C)cc2C1=O (stereo not given) | 96.2% (inactive)
8 | Cc1cc2c(C(=O)NCC#N)cccc2n1-c1nc2c(c(NCc3ccccc3)n1)CCCC2 | -52.5% (active)
9 | Cc1ccc(C(=O)Nc2cccc(C(F)(F)F)c2)cc1Nc1nc(-c2cnccn2)nc2c1cnn2C | 104% (inactive)
10 | CCOC(=O)C1=C(C)NC(SCc2nnc(-c3ccc(Cl)cc3)o2)=NC1c1ccc(Br)cc1 (stereo not given) | 58.2% (inactive)
11 | COc1ccc(/C=C(/C(=O)N2CCN(c3ccccc3)CC2)c2cc(OC)c(OC)c(OC)c2)cc1N | 11.7% (inactive)
12 | O=c1c2sc3ncc(Cl)cc3c2nnn1-c1cccc(Cl)c1 | 97.3% (inactive)
13 | CCCC(=O)NC(c1ccc2c(c1)OCO2)c1cc(Cl)c2cccnc2c1O (stereo not given) | 7.89% (active)
14 | COc1cc2oc(-c3cccc(N)c3)cc(=O)c2c(OC)c1OC | 99.9% (inactive)
15 | C[C@@H]1CC[C@H]2[C@@H](C)C(O)O[C@@H]3O[C@]4(C)CC[C@@H]1[C@]32OO4 (stereo not given in full) | 27.7% (inactive)
16 | COc1ccc(C(=O)c2sc3nc(C)cc(C)c3c2N)cc1OC | 88% (inactive)
17 | Nc1nc(SN=Nc2ccc(S(N)(=O)=O)cc2)c2[nH]cnc2n1 | -9.35% (active)
18 | Cc1cc(=O)n2nnc3c4ccccc4ccc3n12 | 15.5% (inactive)
19 | CN1CCN(Cc2cc(NC(=O)c3cccc(C#Cc4cccc5[nH]nc(N)c45)c3)cc(C(F)(F)F)c2)CC1 | 10.8% (inactive)
20 | COc1ccc(/C=C2/SC(=Nc3c(C)nn(-c4ccccc4)c3N)NC2=O)cc1 | 7.17% (active)

Row | SMILES | growth
21 | CC/C(Cc1ccccc1)=C(\c1ccc(OCCCN(C)C)cc1)c1ccc(OC(=O)NCc2ccccc2)cc1 | 56.8% (inactive)
22 | COc1ccc(/C=N/NC(N)=S)c(OC)n1 | 86.4% (inactive)
23 | C=C1CCC2C3(C)COC(c4ccc(NC(C)=O)cc4)OC3CCC2(C)C1C/C=C1/C(=O)OCC1O (stereo not given) | 19.3% (inactive)
24 | ClC1=NC(Cl)C(Cl)=N/C1=N\c1ncn[nH]1 (stereo not given) | -61.6% (active)
25 | Cc1ccc(S(=O)(=O)N/N=C/c2cn(-c3ccc(F)cc3)nc2-c2ccc(S(C)(=O)=O)cc2)cc1 | 97% (inactive)
26 | COc1cc(/C=C/c2cc(/C=C/c3ccc(O)c(OC)c3)n(C(=O)Cc3ccccc3)n2)ccc1O | -4.29% (active)
27 | COc1cc(/C=C2\COc3ccc(O)cc3C2=O)cc(OC)c1 | 54.1% (inactive)
28 | C#CCOc1cccc(Nc2ncc3ncn(C4CCN(C(=O)CCl)C4)c3n2)c1 (stereo not given) | 24.5% [6.25 µM] (inactive)
29 | COc1ccc(-c2nc(SCC(C)C)nc(Nc3ccc(C)cc3)c2C#N)cc1 | 71.1% (inactive)
30 | COC(=O)c1[nH]c(=O)c(C#N)c(C(=O)OC)c1C(=O)c1ccccc1 | 102% (inactive)
31 | COc1ccc(/C=C2\COc3ccc(O)c(O)c3C2=O)c(OC)c1 | 27.9% (inactive)
32 | Clc1ccc(-c2cc(-c3ccccc3)nc(NCCNc3ccnc4cc(Cl)ccc34)n2)cc1 | -79.6% (active)
33 | CCCN1CCN(c2ccc3nc(-c4ccc5nc(-c6ccc(OCC)cc6)[nH]c5c4)[nH]c3c2)CC1 | -67.6% (active)
34 | C/C(=N\NC(=O)Cn1c(-c2ccc(S(C)(=O)=O)cc2)nc2cc(Cl)ccc21)c1ccc(Cl)cc1 | 68.7% (inactive)
35 | COC(=O)[C@]12CC[C@@H](C)[C@H](C)[C@@H]1C1=CC[C@@H]3[C@@]4(C)C[C@@H](OC(=O)c5ccco5)[C@H](O)[C@@](C)(CO)[C@@H]4[C@H](O)C[C@@]3(C)[C@]1(C)CC2 | -89.1% (active)
36 | CCC/C=C/C=C/C(=O)N[C@@H](Cc1cc(F)cc(F)c1)C(=O)N[C@@H]1C(=O)N2CCC[C@H]2C(=O)N2CCCC[C@H]2C(=O)N[C@@H](C)C(=O)N2C[C@H](C)C[C@H]2C(=O)O[C@H]1C | -0.457% (active)
37 | O=c1c(CNc2ccc(S(=O)(=O)Nc3ncccn3)cc2)coc2ccccc12 | 108% (inactive)
38 | CCCCCS(=O)(=O)Nc1ccc(C(=O)O)cc1 | 104% (inactive)
39 | CCC(C)(C)c1cc(O)c(C(C)(C)CC)cc1O | -2.33% (active)
40 | Cn1ccnc1C(=O)/C=C/c1ccc(NC(=O)Nc2ccc(Cl)cc2)cc1 | 43.9% (inactive)

From PubChem BioAssay (NCI)
